The results in this text go back to PubChem BioAssay (NCI).

Test systems include NCI-H23 lung; NCI-H226 lung; NCI-H322M lung; HOP-62 NSCLC; NCI-H460 lung; HOP-92 NSCLC; NCI-H522 lung; A549/ATCC NSCLC; 786-0 renal; COLO 205 colon; DU-145 prostate; K-562 leukemia; MALME-3M melanoma; RXF 393 renal; SF-268 CNS; SF-295 CNS; SF-539 CNS; UACC-257 melanoma; M14 melanoma; MDA-MB-231 breast.
Holding throughout (assay): NCI-60 one-dose screen, 48 h (100 = growth as untreated, 0 = no growth, -100 = all killed)
Holding throughout (conditions): 10 µM

Structures are written as SMILES. Compounds without any hit were thinned out: in the full panel of roughly 83,000, 20% have a hit.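 Assay: single dose, 48 h. Readout: percent growth (0 = no net growth; negative = cell death). Active: <10.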 Values without a mark were called inactive. Calls of active or inactive are those of the source.

`O=C1Nc2cc(Cl)ccc2/C1=C/c1cccc(OCc2ccccc2)c1`: the growth in the experiment with NCI-H23 lung is 11.9%; in the experiment with NCI-H226 lung, 21.9%; with NCI-H322M lung, 29.5%; with HOP-62 NSCLC it was 0.755% (active); in the experiment on NCI-H460 lung, 3.73% (active); with HOP-92 NSCLC it was -6.89% (active). Further, the growth with NCI-H522 lung is -63% (active); in the experiment with A549/ATCC NSCLC it was 5.95% (active); with 786-0 renal it was -12% (active); with COLO 205 colon it was -22.8% (active); with DU-145 prostate, 3.5% (active); with K-562 leukemia it was 5.55% (active). Moreover, the growth in the experiment on MALME-3M melanoma is 7.06% (active); in the experiment with RXF 393 renal, -3.3% (active); in the experiment with SF-268 CNS, -11.4% (active); in the experiment with SF-295 CNS, 1.81% (active); in the experiment with SF-539 CNS it was -56.8% (active); with UACC-257 melanoma it was 1.39% (active). For the same molecule, in the experiment with M14 melanoma, the growth is -18.1% (active).

Consider `O=C1Nc2cc(Cl)ccc2/C1=C/c1ccc(OCc2ccc(Br)cc2F)cc1`, for which the growth in the experiment with NCI-H23 lung is -68.8% (active); in the experiment on NCI-H226 lung, -70.6% (active); in the experiment with NCI-H322M lung, 5.43% (active); with HOP-62 NSCLC it was -79.7% (active); in the experiment with NCI-H460 lung, -81.5% (active); with HOP-92 NSCLC, -43.4% (active). The growth in the experiment on NCI-H522 lung is -52.5% (active); with A549/ATCC NSCLC, -75.2% (active); with 786-0 renal, -88.7% (active); with COLO 205 colon, -43% (active); in the experiment with DU-145 prostate, -17.5% (active); in the experiment with K-562 leukemia, 9.64% (active). For the same molecule, the growth with MALME-3M melanoma is -69.5% (active); in the experiment with RXF 393 renal, -77.4% (active); in the experiment with SF-268 CNS, -25.9% (active); in the experiment on SF-295 CNS, -94.9% (active); in the experiment on SF-539 CNS, -92% (active); with UACC-257 melanoma, -22.6% (active). For the same molecule, in the experiment on M14 melanoma, the growth was -45.1% (active).

Turning to `C=C(C)[C@@H]1CC[C@]2(C)[C@H](CC=C3[C@@H]4CC(C)(C)CC[C@]4(C(=O)N4CCOCC4)CC[C@]32C)[C@@]1(C)CCCN`, the growth in the experiment with NCI-H23 lung is -82.2% (active); in the experiment with NCI-H226 lung, -80.5% (active); in the experiment with NCI-H322M lung it was -98.9% (active); in the experiment on HOP-62 NSCLC, -90.6% (active); in the experiment with NCI-H460 lung, -77.5% (active); with HOP-92 NSCLC it was -77.1% (active). The growth with NCI-H522 lung is -91.6% (active); in the experiment on A549/ATCC NSCLC, -84.1% (active); in the experiment with 786-0 renal, -79.3% (active); in the experiment on COLO 205 colon, -92.8% (active); in the experiment on DU-145 prostate, -93.1% (active); in the experiment on MALME-3M melanoma, -93.8% (active). The growth in the experiment with MDA-MB-231 breast was -91.4% (active); in the experiment with RXF 393 renal, -90.9% (active); with SF-268 CNS, -76% (active); in the experiment on SF-295 CNS, -87.4% (active); with SF-539 CNS, -98.6% (active); with UACC-257 melanoma it was -92.4% (active).

As for `COc1ccc(-c2nc(S(=O)(=O)c3ccccc3)c(S(C)(=O)=O)o2)cc1`, the growth in the experiment with NCI-H23 lung was 3.05% (active); in the experiment on NCI-H226 lung, 74.5%; in the experiment on NCI-H322M lung, 101%; in the experiment with HOP-62 NSCLC, 96.7%; with NCI-H460 lung, 75.9%; in the experiment with HOP-92 NSCLC, -60.8% (active). In addition, the growth in the experiment with NCI-H522 lung was -97.2% (active); in the experiment with A549/ATCC NSCLC, 88.7%; with 786-0 renal, -16.9% (active); with COLO 205 colon, -85.6% (active); with DU-145 prostate it was -92.8% (active); with MALME-3M melanoma, -92.7% (active). Moreover, the growth in the experiment with MDA-MB-231 breast was -76.2% (active); in the experiment on RXF 393 renal, -90.8% (active); in the experiment on SF-268 CNS it was 61.8%; with SF-295 CNS it was 87.3%; in the experiment with SF-539 CNS, -95.9% (active); in the experiment with UACC-257 melanoma it was -38.6% (active). Moreover, in the experiment with M14 melanoma, the growth is -24% (active).

Consider `CN1CCN(c2ccc(Nc3nc(N4CCN(S(=O)(=O)c5ccc(Cl)cc5)CC4)c4sccc4n3)cc2)CC1`, for which the growth in the experiment on NCI-H23 lung was 46.6%; in the experiment with NCI-H226 lung, -22.2% (active); in the experiment on NCI-H322M lung, 74.5%; in the experiment on HOP-62 NSCLC, 71.4%; in the experiment on NCI-H460 lung it was -70.6% (active); with HOP-92 NSCLC it was 69.1%. Moreover, the growth with NCI-H522 lung was -82.7% (active); in the experiment with A549/ATCC NSCLC it was 22%; with 786-0 renal, -62.9% (active); in the experiment with COLO 205 colon it was -77.9% (active); with DU-145 prostate it was -60.8% (active); in the experiment on MALME-3M melanoma it was -97.6% (active). In addition, the growth with MDA-MB-231 breast was -86.3% (active); with RXF 393 renal, -95.7% (active); in the experiment with SF-268 CNS, 52.9%; in the experiment with SF-295 CNS it was -78% (active); in the experiment with SF-539 CNS, -100% (active); with UACC-257 melanoma it was -87.1% (active).

Turning to `CC(=O)NCC1=C(C)C=C2C(=O)[C@](C)(O)C3(CC3)C(C)=C21`, the growth in the experiment on NCI-H23 lung was -76.6% (active); in the experiment with NCI-H226 lung it was -72.2% (active); in the experiment with NCI-H322M lung, -30% (active); with HOP-62 NSCLC, -54.4% (active); with NCI-H460 lung, 4.33% (active); in the experiment with HOP-92 NSCLC, -14.1% (active). The growth in the experiment on NCI-H522 lung is -64.8% (active); in the experiment with A549/ATCC NSCLC it was -50.3% (active); in the experiment on 786-0 renal, -40.8% (active); in the experiment with COLO 205 colon, -81.4% (active); with DU-145 prostate, -10.7% (active); in the experiment with MALME-3M melanoma it was -96.3% (active). Besides, the growth in the experiment with MDA-MB-231 breast was -61.5% (active); in the experiment on RXF 393 renal it was -74.7% (active); in the experiment on SF-268 CNS, 18.3%; with SF-295 CNS it was -14.5% (active); with SF-539 CNS, -71.1% (active); with UACC-257 melanoma, -62% (active). Also, the growth with M14 melanoma was -69.1% (active).

In the case of `O=C(Nc1ccc(OCc2ccccc2)cc1)Nc1ccc(Cl)c(C(F)(F)F)c1`, the growth was -5.44% (active) with NCI-H23 lung; -27.7% (active) in the experiment with NCI-H226 lung; 7% (active) in the experiment with NCI-H322M lung; 5.97% (active) in the experiment on HOP-62 NSCLC; 3.69% (active) in the experiment with NCI-H460 lung; -38.7% (active) with HOP-92 NSCLC. For the same molecule, the growth in the experiment on NCI-H522 lung is -20.3% (active); with A549/ATCC NSCLC, 5.97% (active); with 786-0 renal, 17.9%; with COLO 205 colon it was -72.7% (active); in the experiment on DU-145 prostate, 13%; in the experiment on MALME-3M melanoma, -30.8% (active). Also, the growth is -20% (active) in the experiment with MDA-MB-231 breast; -3.2% (active) in the experiment with RXF 393 renal; 14.9% in the experiment with SF-268 CNS; -26.5% (active) in the experiment on SF-295 CNS; -46.9% (active) in the experiment on SF-539 CNS; -20.7% (active) in the experiment with UACC-257 melanoma. Besides, the growth with M14 melanoma is 19.3%.

On to `CC(C)C(=O)Nc1ccc(C(=O)NC(=S)Nc2ccc(C(=O)O)cc2)cc1`, for which the growth in the experiment on NCI-H23 lung was 101%; with NCI-H226 lung, 95.6%; in the experiment with NCI-H322M lung, 105%; with HOP-62 NSCLC, 102%; with NCI-H460 lung, 102%; in the experiment on HOP-92 NSCLC, 108%. The growth was 90.6% in the experiment with NCI-H522 lung; 110% with A549/ATCC NSCLC; 102% in the experiment with 786-0 renal; 105% with COLO 205 colon; 110% with DU-145 prostate; 97% in the experiment on MALME-3M melanoma. Further, the growth with MDA-MB-231 breast is 104%; in the experiment with RXF 393 renal, 111%; with SF-268 CNS it was 93.9%; in the experiment on SF-295 CNS, 95.3%; with SF-539 CNS, 95.3%; in the experiment with UACC-257 melanoma, 128%. For the same molecule, the growth in the experiment on M14 melanoma is 105%.
